ROMK primary – modulates human ROMK potassium channel activity. P48048. Tet-inducible ROMK, thallium flux fluorescence; actives lie on both sides. B-score at 10 µM. 2% of 130,000 active. AID 1918;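 active means signal ratio slope over the read window, or its plate-corrected B-score, at least 3 SD from the plate mean, either direction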;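 further: B-score of the F/F0 ratio slope over 7 to 12 s after thallium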
Target sequence (P48048 whole entry, looked up): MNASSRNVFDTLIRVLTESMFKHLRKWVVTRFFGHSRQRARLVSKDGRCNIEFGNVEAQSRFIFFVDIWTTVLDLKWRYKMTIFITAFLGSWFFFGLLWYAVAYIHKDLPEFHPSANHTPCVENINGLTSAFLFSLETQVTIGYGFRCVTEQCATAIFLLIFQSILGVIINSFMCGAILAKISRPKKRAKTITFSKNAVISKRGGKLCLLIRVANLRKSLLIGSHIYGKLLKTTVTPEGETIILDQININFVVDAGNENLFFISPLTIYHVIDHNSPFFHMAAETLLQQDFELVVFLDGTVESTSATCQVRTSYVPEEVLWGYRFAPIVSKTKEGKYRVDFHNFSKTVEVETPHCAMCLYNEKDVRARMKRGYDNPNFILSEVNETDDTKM
Lmaj promast – reduces viability of Leishmania major promastigotes | resazurin fluorescence viability | inhibition, % at 10 µM | 9% of 200,000 active; in the data active means inhibition above about 50%;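 further: promastigotes grown with compound for 44 hours at 28 °C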
WT yeast gro inh – growth inhibition of WT yeast, mitochondrial fusion screen | mitochondrial fusion phenotypic screen, WT strain | inhibition, % at 10 µM | 2.1% of 190,000 active; in the data active means inhibition above about 58%; tested in S. cerevisiae
KCC2 mod – modulates chloride dependent transport by human KCC2; Q9H2X9; KCC2 cells, thallium flux FluoZin-2 fluorescence; B-score of Tl+ flux slope (higher = more flux/activation; lower = inhibition) at 10 µM; 2.2% of 190,000 active;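 active means thallium flux slope and its plate-corrected score both differing from the plate sample mean at a set confidence after two filtering rounds, in either direction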;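 further: slope of fluorescence scaled to starting intensity during 10 to 20 s after thallium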
Calpain2 inh – inhibitors of pig calpain II; purified calpain II, fluorogenic peptide substrate, 30 min; 0.37% of 220,000 active; inhibition, % at 16 µM; AID 1236;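 active means inhibition above about 50%, limit read from the data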
KCC2 secondary – confirmation of human KCC2 transport modulators. shares compounds with KCC2 mod. HEK293-KCC2, thallium flux, FluoZin2 fluorescence; active compounds read high. normalised thallium flux (F/F0 slope) at 10 µM. 15% of 3,700 active. AID 1713;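 active means thallium flux slope above the same plate's solvent-only control mean plus 3 SD; inconclusive means the two replicate wells disagree; inactive means no significant difference from solvent-only control wells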
KCC2 bumet counter – thallium flux persisting under bumetanide in KCC2 cells, counter-screen secondary assay. 49% of 3,700 active. shares compounds with KCC2 mod. AID 1714. normalized thallium flux at 10 µM. HEK293-KCC2 + bumetanide/ouabain, thallium flux FluoZin2; active compounds read high;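 active means thallium entry rate above the same plate's blocked-transporter control wells by more than 3 SD; inconclusive means the two repeat wells disagree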;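 further: raw slope of fluorescence over initial fluorescence between 10 and 20 s after thallium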
KCC2 secondary2 – confirmation of human KCC2 transport modulators; shares compounds with KCC2 mod; HEK293-KCC2, thallium flux FluoZin2 fluorescence; actives lie on both sides; F/F0 rise rate, 10–20 s post-thallium; normalized thallium flux at 10 µM; 23% of 3,700 active;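 active means thallium flux slope more than 3 SD above or below the plate's solvent-only control mean, mostly below; inconclusive means the two repeat wells disagreed; inactive means no significant shift from solvent-only controls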;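 further: raw slope with 0.1% DMSO as baseline and bumetanide as block control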
HEK counter1 – parental HEK flux effect, counter-screen. HEK293 parental cells, thallium flux FluoZin2, ouabain; baseline-ratio fluorescence slope, 10–20 s after thallium. AID 1716. shares compounds with KCC2 mod. thallium flux rate (normalised fluorescence) at 10 µM. 46% of 3,700 active;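 active means thallium flux rate significantly above the same plate's solvent-only control wells, beyond their mean plus 3 SD; inconclusive means the two replicate wells gave conflicting results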
KCC2 ouabain – KCC2 (human) modulation, ouabain retest; shares compounds with KCC2 mod; HEK293-KCC2, thallium flux FluoZin2 fluorescence; bidirectional: low = inhibitor, high = activator; raw Tl+ flux slope (below DMSO = inhibition, above = activation) at 10 µM; 48% of 3,700 active; AID 1717;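 active means thallium flux slope beyond 3 SD from same-plate DMSO control mean in most replicates, usually higher, sometimes lower; inconclusive means repeat tests gave conflicting results; inactive means no significant difference from controls in most replicates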;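 further: slope of initial-normalized fluorescence between seconds 10 and 20 after thallium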
HEK293 Tl flux2 – counter-screen for KCC2 modulators: effect in parental HEK293 cells. shares compounds with KCC2 mod. thallium flux FluoZin-2 fluorescence slope. thallium flux slope at 10 µM. 33% of 3,700 active;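 active means thallium flux slope above the same plate's solvent-control mean plus 3 SD in both duplicate wells; inconclusive means duplicate wells that disagreed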;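 further: run without ouabain in cells lacking the KCC2 cotransporter; slope of fluorescence scaled to its starting value between 10 and 20 s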
Starred values were filed as active, the others as inactive; ? = inconclusive; . = not tested or not shown. Rows were chosen to be rich in hits. Some 12% of all compounds tested hit in one or more screens of this group.

SMILES	ROMK primary	Lmaj promast	WT yeast gro inh	KCC2 mod	Calpain2 inh	KCC2 secondary	KCC2 bumet counter	KCC2 secondary2	HEK counter1	KCC2 ouabain	HEK293 Tl flux2
Cc1ccc(-n2nnc3c(=O)n(CC(=O)OCc4ccccc4)cnc32)cc1	.	-2	11	-1.2	-30	.	.	.	.	.	.
CCN(CC)C(=S)NC(=O)C12CC3CC(CC(C3)C1)C2	0.089	-7	5	20*	-26	0.0059	0.055*	0.042*	0.028*	0.043*	0.034*
Cc1ccc(Nc2nc(=O)c3cccnc3s2)c(Br)c1	.	.	.	29*	6	0.0075	0.038*	?	0.02*	0.038*	0.021*
Clc1ccc(OCc2cn3ccccc3n2)c2ncccc12	0.11	0	4	-3.7*	-24	0.0062	0.0063	0.03	0.0066	0.017	0.0095
Cc1ccsc1/C=N/NC(=O)CNC(=O)c1cccc([N+](=O)[O-])c1C	0.15	11	-2	-0.02	15	.	.	.	.	.	.
Cc1ccccc1CC1(CO)CCCN(Cc2ccn[nH]2)C1 (configuration not stated)	-0.048	10	-1	2.2	-28	.	.	.	.	.	.
N#Cc1nc(-c2ccco2)oc1N1CCN(Cc2ccccc2)CC1	-0.42	8	7	.	.	0.0081	0.006	0.026*	0.0069	0.028*	0.0098
Cc1cccc(NC(=O)c2ccc(N3CCOCC3)c([N+](=O)[O-])c2)n1	-0.88	9	20	-0.38	13	.	.	.	.	.	.
CCOc1cc(S(=O)(=O)NCc2ccccc2)c(OCC)cc1-n1cnnn1	.	-2	.	1.2	.	.	.	.	.	.	.
COC(=O)c1cc(OC)nc2c1c(=O)n(C)c(=O)n2C	.	-4	0	-0.022	-230	.	.	.	.	.	.
Cc1ccc(N(CCC#N)C(=O)CSc2ccc3c(c2)OCCO3)cc1	.	6	17	0.019	3	.	.	.	.	.	.
CCC(=O)Nc1cccc(NC(=S)NC(=O)c2cc3ccccc3o2)c1	.	11	-2	3.8	-10	.	.	.	.	.	.
Cn1c(C(=O)NCCCN2CCc3ccccc3C2)cc2c(=O)n(C)c3ccccc3c21	.	50	0	.	-18	0.0058	0.0054	0.023*	0.0078	?	0.012
O/C(=C\c1ccc2ccccc2n1)c1ccc(O)cc1O	-1.4	-5	3	-5.1*	3	0.0058*	0.0055	0.029	0.0075	0.014*	0.011
Cc1c(NC(=O)CN2c3ccccc3CC2C)c(=O)n(-c2ccccc2)n1C (configuration not stated)	-0.47	-7	-2	1.2	10	.	.	.	.	.	.
CCCn1nnc(NCc2ccc(OCc3cccs3)c(OC)c2)n1	.	5	-16	-2.9*	-15	0.0069	0.0046	0.028	0.0073	?	0.01
Oc1c(Cl)cc(Cl)cc1/C=N/c1nc(-c2ccc(Cl)cc2)cs1	.	.	.	-0.41	8	.	.	.	.	.	.
COc1ccc(Nc2cc(C)c3ccc(O)cc3n2)cc1	-0.69	.	.	-2.8	4	0.0079	0.0055	0.033	?	0.023	0.01
O=C(c1ccc(CN2CCOCC2)cc1)N1CCN(c2cccc(Cl)c2)CC1	-0.62	0	16	0.71	-8	.	.	.	.	.	.
O=C(CCCN1C(=O)c2cccc3cccc(c23)C1=O)N1CCN(c2ccccc2)CC1	.	43	1	-0.084	-5	.	.	.	.	.	.
Cc1ccc2c(c1)C(c1ccc(O)cc1)(c1ccc(O)cc1)C(=O)N2C	0.6	-10	-1	3.7*	8	0.011	0.0069	0.031	0.0073	0.036	?
CCOC(=O)Cc1cc(=O)n2[nH]c(-c3ccccc3)c(-c3ccccc3)c2n1	0.65	-10	9	6*	-148	0.0056	0.018*	0.031	0.014*	?	0.014*
Cc1oc(-c2ccc(Cl)cc2)nc1CS(=O)CC(=O)NCc1cccs1 (configuration not stated)	.	4	0	-3.6*	-17	0.0065	0.0064	0.028	0.0069	0.017	0.0097

Source: PubChem (several laboratories)
